Source: the supplement of paper PMC12669032
A number with no mark means an inactive call.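 The calls were made as follows: active = AUC reduced over 20% with Padj below 0.05 in at least 2 of 3 replicates; inactive = otherwise.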

Tests used:
Assay in all cases: growth AUC relative to DMSO control (median of replicates) (fraction); higher = more growth (less inhibition), active = hit call of the paper
Details in all cases: 20 µM; 24 h
Akkermansia muciniphila = tested on: Akkermansia muciniphila
Summary of the method: (§1)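 In round-bottom 96-well plates sealed with pierced gas-permeable seals, gut bacterial monocultures in mGAM were grown anaerobically at 37 °C from OD600 0.05 with 20 µM compound (1% DMSO). OD600 readings were taken hourly for 24 h, and the minimum OD was set to 0. Area under the growth curve was then normalised to the plate median of solvent-only wells, or to row and column medians on the industrial chemical plate. The value given is the median of three biological replicates grown on separate days.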

Bacteroides caccae = tested on: Bacteroides caccae
Summary of the method: as §1

Bacteroides clarus = tested on: Bacteroides clarus
Summary of the method: as §1

Bacteroides dorei = tested on: Bacteroides dorei
Summary of the method: as §1

Bacteroides stercoris = tested on: Bacteroides stercoris
Summary of the method: as §1

[1] = tested on: Bacteroides thetaiotaomicron
Summary of the method: as §1

Bacteroides uniformis = tested on: Bacteroides uniformis
Summary of the method: as §1

[2] = tested on: Bifidobacterium longum subsp. longum
Summary of the method: as §1

Clostridium difficile = tested on: Clostridium difficile
Summary of the method: as §1

Collinsella aerofaciens = tested on: Collinsella aerofaciens
Summary of the method: as §1

| SMILES | growth AUC (Akkermansia muciniphila) | growth AUC (Bacteroides caccae) | growth AUC (Bacteroides clarus) | growth AUC (Bacteroides dorei) | growth AUC (Bacteroides stercoris) | growth AUC [1] | growth AUC (Bacteroides uniformis) | growth AUC [2] | growth AUC (Clostridium difficile) | growth AUC (Collinsella aerofaciens) |
| --- | --- | --- | --- | --- | --- | --- | --- | --- | --- | --- |
| CCNc1nc(NC(C)C)nc(OC)n1 | 1.15 | 0.971 | 1.02 | 0.941 | 1.03 | 1 | 0.969 | 1.01 | 0.981 | 0.962 |
| S=C1NCCN1 | 1.05 | 0.998 | 0.998 | 1.06 | 1.13 | 1.01 | 1.03 | 0.947 | 1.05 | 1.02 |
| N#Cc1cc(Br)c(O)c(Br)c1 | 1.11 | 0.896 | 0.951 | 0.924 | 0.875 | 0.997 | 0.988 | 1.05 | 0.98 | 0.968 |
| CC1(C)C(C=C(Cl)Cl)C1C(=O)OC(C#N)c1cccc(Oc2ccccc2)c1 (stereo not given) | 1.06 | 0.942 | 1.03 | 1.02 | 1.24 | 0.963 | 1.01 | 0.926 | 0.986 | 0.966 |
| Nc1nc(N)nc(Cl)n1 | 1.01 | 1.05 | 1.02 | 1.01 | 1.16 | 1.01 | 1.02 | 1.01 | 1.03 | 0.992 |
| CCCSP(=S)(OCC)Oc1ccc(SC)cc1 (stereo not given) | 0.897 | 0.998 | 0.958 | 1 | 1.06 | 0.979 | 0.998 | 0.971 | 1.01 | 1.04 |
| CCS(=O)(=O)Cc1ccccc1OC(=O)NC | 1.05 | 0.949 | 1 | 0.994 | 1.1 | 0.971 | 0.995 | 1.01 | 0.977 | 1.05 |
| N#CC(CCc1ccc(Cl)cc1)(Cn1cncn1)c1ccccc1 (stereo not given) | 1.02 | 0.967 | 0.961 | 0.952 | 0.941 | 0.94 | 0.873 | 0.978 | 0.957 | 0.968 |
| CCCCOCN(C(=O)CCl)c1c(CC)cccc1CC | 1.07 | 0.909 | 0.955 | 0.944 | 1.25 | 0.923 | 0.954 | 0.996 | 0.979 | 0.928 |
| O=C(Nc1ccccc1)Nc1ccnc(Cl)c1 | 0.926 | 0.9 | 0.949 | 0.977 | 0.926 | 0.94 | 0.886 | 0.959 | 0.941 | 1.01 |
| COc1ccc(C(c2ccc(OC)cc2)C(Cl)(Cl)Cl)cc1 | 0.973 | 0.92 | 0.849 | 0.926 | 0.49 (active) | 0.776 (active) | 0.813 | 0.926 | 0.988 | 0.975 |
| CN(C)C(=O)C(c1ccccc1)c1ccccc1 | 0.89 | 1.03 | 0.963 | 1.05 | 0.957 | 0.992 | 1.05 | 0.947 | 1.03 | 1.01 |
| CCCCC(CC)COC(=O)c1ccccc1C(=O)OCC(CC)CCCC (stereo not given) | 1.03 | 0.989 | 0.993 | 0.963 | 0.898 | 0.993 | 1.03 | 0.984 | 0.977 | 0.888 |
| COC(=O)C(C)(Cl)Cl | 0.86 | 0.984 | 1.01 | 1.02 | 1 | 1.04 | 0.968 | 1.02 | 1.01 | 1.01 |
| O=P(O)(O)CCCl | 1.07 | 0.964 | 1.02 | 0.986 | 1.08 | 1.01 | 1.03 | 1.07 | 0.959 | 0.973 |
| CCOC(=O)CC(SP(=O)(OC)OC)C(=O)OCC (stereo not given) | 1.24 | 0.989 | 0.992 | 0.919 | 0.976 | 1.01 | 0.972 | 0.996 | 0.952 | 0.973 |
| CN(C)C(CSS(=O)(=O)[O-])CSS(=O)(=O)O.[Na+] | 1.01 | 1.02 | 0.998 | 1.03 | 1.03 | 0.98 | 1.13 | 1.01 | 0.943 | 0.999 |
| CC(C)(C)C(=O)C(Oc1ccc(Cl)cc1)n1cncn1 (stereo not given) | 1.04 | 0.993 | 1 | 1.01 | 1.1 | 0.999 | 0.978 | 1.02 | 1.03 | 1.01 |
| O=C(NC(=O)c1c(F)cccc1F)Nc1cc(Cl)c(OC(F)(F)C(F)F)c(Cl)c1 | 1.17 | 1 | 0.954 | 0.967 | 1.05 | 0.998 | 0.956 | 0.999 | 0.967 | 0.994 |
| CCc1cccc(C)c1N(C(=O)CCl)C(C)COC (stereo not given) | 1.03 | 0.884 | 1.01 | 0.995 | 1.26 | 1 | 0.935 | 1.07 | 0.979 | 1.02 |
| ClC1=C(Cl)[C@]2(Cl)[C@@H]3[C@@H]4C[C@@H]([C@H]5O[C@@H]45)[C@@H]3[C@@]1(Cl)C2(Cl)Cl | 0.945 | 0.98 | 1.01 | 1 | 0.947 | 0.967 | 0.979 | 1.02 | 0.973 | 0.989 |
| COP(=S)(NC(C)C)Oc1ccccc1C(=O)OC(C)C (stereo not given) | 1.07 | 0.991 | 0.93 | 0.942 | 1.04 | 0.907 | 0.872 | 1.02 | 1.01 | 1.01 |
| C1CCC(NC2CCCCC2)CC1.O=NO | 0.874 | 0.983 | 0.991 | 0.991 | 0.831 | 0.984 | 0.943 | 0.967 | 1.01 | 1.08 |
| CCN(CC)c1nc(C)cc(OP(=S)(OC)OC)n1 | 0.948 | 0.979 | 0.974 | 1 | 0.927 | 0.945 | 0.976 | 0.967 | 1.02 | 0.989 |
| CC(C)C(C(=O)OC(C#N)c1cccc(Oc2ccccc2)c1)c1ccc(Cl)cc1 (stereo not given) | 0.88 | 0.977 | 1 | 0.935 | 1.1 | 1.02 | 0.986 | 0.765 | 1.01 | 0.903 |
| NCP(=O)(O)O | 1.04 | 1.02 | 1.03 | 1.03 | 1.17 | 0.982 | 1.02 | 1.04 | 1.06 | 1.05 |
| C#CCOS(=O)OC1CCCCC1Oc1ccc(C(C)(C)C)cc1 (mixture of isomers) | 1.08 | 0.98 | 0.976 | 0.984 | 0.916 | 0.991 | 0.99 | 0.908 | 0.956 | 0.975 |
| Cc1ccc(NC(=O)c2snnc2C)cc1Cl | 0.741 | 0.968 | 0.914 | 1.03 | 0.879 | 0.905 | 1.02 | 0.898 | 1 | 1.05 |
